Bioassay records: PubChem, Paczesny and Yang Labs, IUPUI and University of Michigan
Many of the other results were omitted from the sample, so hits are more common in it than they were.
ST2 IL33 inh – inhibitors of human ST2 (IL1RL1) binding to IL-33, primary screen, biochemical, AlphaLISA; Interleukin-1 receptor-like 1 (Homo sapiens), Q01638; AlphaLISA ST2-Fc/biotin-IL-33 interaction, 1 h; inhibition, % for hits at 17 µM; actives 2.3% (n = 78,000); AID 1259354, 2018; in the data active = inhibition above about 30%
Target sequence (Q01638 whole entry, looked up): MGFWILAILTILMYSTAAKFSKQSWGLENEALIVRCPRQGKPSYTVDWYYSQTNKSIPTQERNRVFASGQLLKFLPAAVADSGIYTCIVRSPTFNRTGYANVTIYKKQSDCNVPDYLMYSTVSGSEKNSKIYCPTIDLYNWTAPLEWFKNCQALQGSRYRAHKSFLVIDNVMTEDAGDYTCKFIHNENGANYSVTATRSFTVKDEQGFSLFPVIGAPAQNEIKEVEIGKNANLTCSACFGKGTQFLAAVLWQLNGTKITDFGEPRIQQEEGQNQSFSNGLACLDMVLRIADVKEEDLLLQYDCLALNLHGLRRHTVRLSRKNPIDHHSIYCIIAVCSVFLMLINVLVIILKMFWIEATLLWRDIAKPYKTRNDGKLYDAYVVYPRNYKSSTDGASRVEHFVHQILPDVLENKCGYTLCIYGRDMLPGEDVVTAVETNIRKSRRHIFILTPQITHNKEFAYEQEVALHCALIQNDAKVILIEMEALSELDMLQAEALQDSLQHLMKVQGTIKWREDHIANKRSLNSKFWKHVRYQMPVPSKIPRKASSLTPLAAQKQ
Numbers stand for hits; - = inactive; ! = not active in a repeat.

SMILES	ST2 IL33 inh
CCOC=NC1=C(C#N)C(c2ccc(Cl)cc2)C2=C(CC(C)(C)CC2=O)O1 (stereo not drawn)	79%
Cc1ccc(-n2c(SCc3cccc(F)c3)nc3c(c2=O)SCC3)cc1	33.0%!
Cc1cccnc1N1CCN(Cc2cn[nH]c2C(=O)O)CC1	-
CC(=O)N1CCc2cc(Br)cc(S(=O)(=O)CC(=O)Nc3ccc(C)cc3C)c21	-
N#Cc1ccc(-c2ccccc2)nc1SC1CC(=O)N(c2ccccc2)C1=O (stereo not drawn)	-
COc1ccc(C2C(C(N)=O)=C(C)Nc3nc(SCc4ccccc4)nn32)cc1OC (stereo not drawn)	-
COc1ccc(CNC(=O)C[C@@H]2[C@H](O)CC[C@@H]3[C@](C)(CO)[C@H](O)CC[C@]32C)cc1OC	-
COC(=O)C1C(=O)C2=C(CC1C)NC(C)=C(C(=O)OC1CCCCC1)C2c1ccccc1C (stereo not drawn)	-
CCOc1ccc(-n2c(SCc3ccc(F)cc3)nc3c(c2=O)SCC3)cc1	-
COCCCNC(=O)CCCn1c(=O)[nH]c2ccc(Br)cc2c1=O	-
O=C(NCc1ccccc1Cn1cccn1)c1ccc(-n2cnnc2)cc1	-
O=C1CC(NS(=O)(=O)N2CCCCC2)CN1CCCc1ccccc1 (stereo not drawn)	-
CC1(C)CC(CC(=O)NN)(c2ccccc2)CCO1 (stereo not drawn)	-
O=C(Nc1cc(Cl)cc(Cl)c1)c1cnc2n(c1=O)CCS2	-
COc1cc(-c2ccc(NC(C)=O)c(OC)c2)ccc1NC(C)=O	-
CC(=O)Nc1nc(C)c(-c2nc3ccc([N+](=O)[O-])cc3[nH]2)s1	-
COc1ccc(N2C(=O)C3CC=CC(C)C3C2=O)cc1Cl (stereo not drawn)	-
CCN(CC)c1ccc(NC(=O)CCN2C(=O)c3ccccc3C2=O)cc1	-
CC(=O)Oc1ccc([C@H]2C(C#N)=C(N)OC3=C2C(=O)CC(C)(C)C3)cc1	-
O=C(c1ccc([N+](=O)[O-])cc1)N1CCN(c2ccccn2)CC1	-
COc1ccc([N+](=O)[O-])cc1NC(=O)C(Cl)(Cl)Cl	-
COc1ccc(C(=O)Nc2ccc([N+](=O)[O-])cc2)cc1S(=O)(=O)N1CCOCC1	-
CC1C(=O)C(C)C(c2ccccc2O)NC1c1ccccc1O (stereo not drawn)	-
Cc1nnc(N=Cc2cc(Br)cc(Br)c2O)s1	-
O=S(=O)(NCc1cccnc1)c1cccs1	-
SMILES	ST2 IL33 inh
NC(=O)c1ccc(NC(=O)c2ccccc2)cc1	-
CCOc1cccc(C2Nc3ccccc3NC3=C2C(=O)CC(C)(C)C3)c1O (stereo not drawn)	-
COc1ccc2c(c1)C=C(CN1CCCC(N3CCN(c4ccccc4)CC3)C1)CO2 (stereo not drawn)	-
COc1cc(NC(=O)CSc2nnc(-c3ccco3)c(-c3ccco3)n2)cc(OC)c1	31.0%
CSC(=O)CNC1(Cc2ccc(O)cc2)CCCCC1	-
O=C1OC(c2ccccc2)=C/C1=C\c1c(Cl)cccc1Cl	46.0%
Cc1ccc(S(=O)(=O)N=C2C=C(Nc3cccc(C(=O)O)c3)C(=O)c3ccccc32)cc1	53.0%
COCCCNc1nc2c(c(=O)n(C)c(=O)n2C)n1Cc1ccccc1Br	-
CC(=O)Nc1ccc(S(=O)(=O)N2CCC(n3c(Cc4ccccc4)nc4cccnc43)CC2)cc1	-
Fc1ccc(C2=CSC3=NCCN23)cc1	-
Clc1ccccc1-c1nc(-c2ccccc2)no1	-
COC(=O)C1C(=O)C2=C(CC1C)NC(C)=C(C(=O)OC1CCCC1)C2c1ccc(Cl)cc1 (stereo not drawn)	-
O=[N+]([O-])c1cccc(N=Cc2nc(-c3ccc(Br)cc3)oc2O)c1	-
Cc1ccc(C(=O)N[C@H]2CO[C@H]3[C@@H]2OC[C@@H]3n2nnnc2Oc2cccc(N(C)C)c2)cc1	81.0%
CN(CCNS(=O)(=O)c1cccc2nsnc12)Cc1ccccc1	-
Cc1sc2ncnc(Sc3nnnn3-c3ccccc3)c2c1C	44%
O=C(NCc1ccccn1)C1CC(=O)N(CCc2ccccc2)C1 (stereo not drawn)	-
CC1CC(C)CN(C(=O)CSC2=Nc3ccccc3C3=NC(C)C(=O)N23)C1 (stereo not drawn)	-
O=C(c1ccc(Cl)cc1)N1CCC(C(=O)N2CCC(Cc3ccccc3)CC2)CC1	-
Cn1c(=O)c2c(nc(NCCc3ccccc3)n2Cc2c(F)cccc2Cl)n(C)c1=O	-
COc1ccc(S(=O)(=O)NC2CC(C)CC(C)(C)C2)cc1OC (stereo not drawn)	-
COc1ccc(Nc2cc(C)nc(Nc3ccc(NC(=O)C4CCCCC4)cc3)n2)cc1	34.0%
Cc1ccc(-c2nc(N3CCC(C(N)=O)(N4CCCCC4)CC3)c3ccccc3n2)cc1	-
CCc1ccccc1NC(=O)CSc1nnc(-c2ccncc2)n1-c1ccccc1	-
COc1ccc(CN2CCSCC2)c(OC)c1OC	-
SMILES	ST2 IL33 inh
O=C(Nc1ccc(Cl)c(Cl)c1)c1cnc2n(c1=O)CCS2	32.0%
COc1ccc(CC(=O)N(c2ccc(OC)cc2OC)C2C=CS(=O)(=O)C2)cc1 (stereo not drawn)	-
CCCSc1nnc2c(n1)OC(c1ccco1)Nc1ccc(Br)cc1-2 (stereo not drawn)	-
C=CCSc1nnc2c(n1)OC(c1ccc(OC)cc1OC)N(C(C)=O)c1ccccc1-2 (stereo not drawn)	30%
CCn1ccnc1CN(C)CC(=O)Nc1ccc(Cl)cc1F	-
Cn1ccnc1SCC(=O)Nc1ccc(Cl)cc1	-
CC(=O)CSc1nc(-c2cccs2)cc(C(F)(F)F)c1C#N	-
Cc1c(C=O)c2ccccc2n1CC(=O)N1CCCc2ccccc21	-
CN1C[C@@H](NC(=O)c2ccc3c(c2)OCO3)C[C@H]1c1nc(-c2cccnc2)no1	-
O=C(NCCSc1c[nH]c2ccccc12)C(c1ccccc1)c1ccccc1	-
Cn1c(=O)c2c(nc(N3CCOCC3)n2Cc2c(F)cccc2Cl)n(C)c1=O	37%
Cc1ncc2c(c1CNC(=O)/C=C/c1cccs1)CCN(C(=O)c1ccc(-n3cccn3)cc1)C2	-
COc1ccc2nc(N=C(N)N)nc(C)c2c1	-
COc1ccc(CNc2ccc3c(c2)ncn3C2CCCCC2)cc1OC	33.0%
CCOc1ccccc1C1N(c2nccs2)C(=O)C2CCCN21 (stereo not drawn)	-
COc1ccc(-c2cc3cc(Br)ccc3oc2=O)cc1	-
COc1cc(NC(=O)CCN2C(=O)c3ccc([N+](=O)[O-])cc3C2=O)c(C(=O)O)cc1OC	-
CCCCn1cnc2c(cnn2-c2ccc(Cl)cc2)c1=O	30%
Oc1cccc2ccc(/C=C/c3cc4c(cc3Cl)OCO4)nc12	32%
CCC1Oc2ccc(Cl)cc2N(C(C)C(=O)NCC2CCCO2)C1=O (stereo not drawn)	-
Cc1ccc(S(=O)(=O)N(CC(=O)Nc2ccc3c(c2)OCO3)c2ccc(C)cc2C)cc1	-
COc1ccc(NC(=O)C(C)(C)Oc2ccc(Cl)cc2)cc1OC	-
CCCCOc1ccc2c(CCC)cc(=O)oc2c1	-
CC(CCn1cccn1)N1CCC(Oc2cc(Cl)ccc2C(=O)N2CCCCC2)CC1 (stereo not drawn)	-
Cc1cccc2cc(C(=O)N3C[C@H]4CC=CC[C@H]4C3)oc12	-
SMILES	ST2 IL33 inh
CCNc1nc(N2CCCC2)nc(N2CCC(Cc3ccccc3)CC2)n1	57.0%
O=C(CSc1nc2c([nH]c3ccccc32)c(=O)n1-c1cccc(Cl)c1)N1CCOCC1	35.0%
CC(=O)Nc1ccc(S(=O)(=O)N(CCCN2CCOCC2)Cc2cccs2)cc1	-
CCSc1nnc2c(n1)OC(c1ccc(OC)cc1)N(C(C)=O)c1ccccc1-2 (stereo not drawn)	-
CC(=O)Nc1ccc(Oc2ccc3c(c2)C(=O)N(c2ccc(Br)cc2)C3=O)cc1	-
O=C(NCC1CCCO1)c1ccccc1Sc1ccc([N+](=O)[O-])cc1 (stereo not drawn)	-
